Assay results from ChEMBL document CHEMBL3988442, “University of Dundee, Small-Polar-MMV Screening Library” (2021).
About 1,000 (1.4%) of roughly 69,000 compounds showed an effect of 50% or more. The full list was thinned out, with strong results kept by preference.

Tested on: Leishmania donovani
Experiment: Leishmania intramacrophage assay
Type: functional, organism-based
Set-up: scale not given: in the data most compounds retested in dose-response had high values

## Cc1noc(C)c1CN1CC[C@H]2C[C@@H](c3nccs3)O[C@@H]2C1
30 µM, 30.03 µM
  Percent Effect: 15.1%

## Cc1ccc(N2CCC3(CN(CCO)CCC3(F)F)C2)nn1.O=C(O)C(F)(F)F (stereo not given)
30.3 µM, […]
  Percent Effect: 39.18%

## Cc1cc(N2CCC(NC(C)Cc3ccsc3)CC2)nc(N)n1 (stereo not given)
30.3 µM, […]
  Percent Effect: 71.35%

## Oc1cccc2ccc(CN3CCC4(CCNCC4)C3)nc12
30.3 µM, […]
  Percent Effect: 61.55%

## Cc1cc(N2CCC(NC(C)Cc3ccsc3)CC2)nc(C)n1 (stereo not given)
30.3 µM, […]
  Percent Effect: 70.01%

## COCC1CC2(CCN(CC3CC3)CC2)CN1Cc1ccccn1.O=C(O)C(F)(F)F.O=C(O)C(F)(F)F (stereo not given)
30.3 µM, […]
  Percent Effect: 40.82%

## OCCN1CCC(F)(F)C2(CCN(c3cccnc3)C2)C1 (stereo not given)
30.3 µM, […]
  Percent Effect: 51.95%

## CC(Cc1cccc(F)c1)NCc1cnc(N2CCN(C)CC2)nc1 (stereo not given)
30.3 µM, […]
  Percent Effect: 97.99%

## CC(C)N(C)Cc1cncc2c1CCN(Cc1cccs1)C2.Cl.Cl.Cl
30.3 µM, […]
  Percent Effect: 7.349%

## COc1cccc(Cn2cc(C3=CCN(CCO)CC3)cn2)c1
30.3 µM, […]
  Percent Effect: 22.79%

## CCS(=O)(=O)NC[C@]12COC[C@H]1CN(Cc1cccnc1OC)C2.O=C(O)C(F)(F)F.O=C(O)C(F)(F)F
30.3 µM, […]
  Percent Effect: -3.146%

## Cc1oncc1C(=O)N1CC[C@H]2[C@H](C[C@@H](CN3CCCC3)N2C)C1.O=C(O)C(F)(F)F.O=C(O)C(F)(F)F
30.3 µM, […]
  Percent Effect: 25.5%

## Cl.Cl.Fc1ccc2c(c1)C1(CCNCC1)CC2NC1CC1 (stereo not given)
30.3 µM, […]
  Percent Effect: 27.52%

## FC1(F)CCNCC12CCN(c1cccnc1)C2.O=C(O)C(F)(F)F.O=C(O)C(F)(F)F (stereo not given)
30.3 µM, […]
  Percent Effect: 9.392%

## O=C(O)C(F)(F)F.O=C1Nc2ccccc2C12CCN(Cc1nccs1)CC2
30.3 µM, […]
  Percent Effect: 18.81%

## CC(C)CN1CCC2(COCc3cnc(-c4ccccc4)nc32)C1.O=C(O)C(F)(F)F (stereo not given)
30.3 µM, […]
  Percent Effect: 36%

## COCCN1C[C@@H]2CN(Cc3cccc(C)n3)C[C@@H]2C1=O.O=C(O)C(F)(F)F
30 µM, 30.03 µM
  Percent Effect: 25.64%

## COc1ccc(-n2nnnc2C2(NCc3ccco3)CCCCC2)cc1
30.3 µM, […]
  Percent Effect: -17.59%

## Fc1cnc(N2CCCC3(CCN(Cc4ccoc4)C3)C2)nc1.O=C(O)C(F)(F)F.O=C(O)C(F)(F)F (stereo not given)
30.3 µM, […]
  Percent Effect: 13.62%

## Cc1cccc(-c2ncc(CNC(C)Cc3ccncc3)cn2)c1 (stereo not given)
30.3 µM, […]
  Percent Effect: -22.9%

## Cc1ccc(CN2CCO[C@H]3[C@@H](OCc4cccnc4)CC[C@@H]32)o1.O=C(O)C(F)(F)F.O=C(O)C(F)(F)F
30.3 µM, […]
  Percent Effect: 19.54%

## Cc1ccc(O[C@@H]2C[C@H]3CN(C(=O)Cc4ccccn4)CCN3C2)cc1.O=C(O)C(F)(F)F.O=C(O)C(F)(F)F
30.3 µM, […]
  Percent Effect: 11.94%

## CCOC(=O)N1CCC(NC(C)Cc2cc(C)n[nH]2)CC1 (stereo not given)
30.3 µM, […]
  Percent Effect: 11.64%

## O=C(O)C(F)(F)F.O=C(O)C(F)(F)F.c1cncc(OC[C@@]23CCO[C@@H]2CCN(Cc2cccs2)C3)c1
30.3 µM, […]
  Percent Effect: 13.49%

## Cc1cc(CC(C)NC2CCN(CC(C)C)CC2)[nH]n1 (stereo not given)
30.3 µM, […]
  Percent Effect: 19.46%

## Fc1cnccc1CN1CCC2(CCNCC2)C1
30.3 µM, […]
  Percent Effect: 25.89%

## Cc1cccc(C)c1NC(=O)CNC(C)Cc1ccsc1 (stereo not given)
30.3 µM, […]
  Percent Effect: 11.71%

## Cl.NC(=O)N1CC2(CCNCC2)c2cc(Cl)ccc21
30 µM, 30.03 µM
  Percent Effect: 2.936%

## c1ccc(-c2ncc(CN3CCC4(CCNCC4)C3)cn2)cc1
30.3 µM, […]
  Percent Effect: 24.37%

## Cc1cc(CC(C)NC2CCSCC2)[nH]n1 (stereo not given)
30.3 µM, […]
  Percent Effect: 3.441%

## Cc1cccc(-c2ncc(CNC(C)Cc3ncccc3C)cn2)c1 (stereo not given)
30.3 µM, […]
  Percent Effect: -19.51%

## CCc1ncc(CN(CCc2ccccc2)Cc2cccs2)cn1.O=C(O)CC(O)(CC(=O)O)C(=O)O
30.3 µM, […]
  Percent Effect: -1.419%

## Cl.Cl.O=c1[nH]c2ncccc2n1C1CCNCC1
30.3 µM, […]
  Percent Effect: 13.74%

## COc1ccccc1CCN(C)Cc1nc(N)nc(N(C)C)n1
30.3 µM, […]
  Percent Effect: 17.72%

## Cc1ccc(CN2C[C@@H]3[C@@H](C2)OCC(=O)N3Cc2ccncc2)s1.O=C(O)C(F)(F)F.O=C(O)C(F)(F)F
30.3 µM, […]
  Percent Effect: 15.08%

## O=C(O)C(F)(F)F.O=C(O)C(F)(F)F.O=C1[C@H]2CN(Cc3ccncc3)C[C@H]2CN1c1ccsc1
30.3 µM, […]
  Percent Effect: 21.46%

## Cn1ncc2c(N3CCCC4(CCNC4)C3)nc(C(C)(C)C)nc21 (stereo not given)
30.3 µM, […]
  Percent Effect: 88.19%

## Cn1ncc2c(N3CCCN4CCC[C@H]4C3)nc(C(C)(C)C)nc21
30.3 µM, […]
  Percent Effect: -35.36%

## CCCc1nc(N2CCCC3(CCNC3)C2)c2cnn(C)c2n1 (stereo not given)
30.3 µM, […]
  Percent Effect: -7.107%

## O=C(N1CCCO1)[C@@]12CCO[C@@H]1CCN(Cc1cccnc1)C2.O=C(O)C(F)(F)F.O=C(O)C(F)(F)F
30.3 µM, […]
  Percent Effect: 13.9%

## CCO[C@H]1CN(CC2CC2)[C@@H]2CCCO[C@H]12.O=C(O)C(F)(F)F
30.3 µM, […]
  Percent Effect: 13.63%

## Cc1ncsc1CN1C[C@@H]2CCCO[C@@H]2[C@H](Nc2ccccn2)C1.O=C(O)C(F)(F)F.O=C(O)C(F)(F)F
30.3 µM, […]
  Percent Effect: -3.269%

## COc1cc2nc(NCc3ccc(C)nc3)nc(N)c2cc1OC
30.3 µM, […]
  Percent Effect: 62.6%

## COc1cc(CNCC(O)c2ccccc2F)cc2c1OCO2 (stereo not given)
30 µM
  Percent Effect: 34.29%

## Cc1ccc(C(=O)N2C[C@H]3CN(Cc4csc(C)n4)C[C@H]3C2)cn1
30.3 µM, […]
  Percent Effect: 58.41%

## Cc1ccc(C(=O)N2C[C@H]3CNC[C@H]3C2)cn1
30.3 µM, […]
  Percent Effect: -11.07%

## Cc1nc(CN2C[C@@H]3CN(C(=O)c4ccncc4)C[C@@H]3C2)cs1
30.3 µM, […]
  Percent Effect: -18.13%

## O=C(NC[C@]12COC[C@H]1CN(Cc1cccnc1)C2)c1ccno1.O=C(O)C(F)(F)F.O=C(O)C(F)(F)F
30 µM, 30.03 µM
  Percent Effect: 19.24%

## Cc1ccccc1-n1nc(C)c(CN(C)C(C)Cc2ccccn2)c1C.O=C(O)CC(O)(CC(=O)O)C(=O)O (stereo not given)
30.3 µM, […]
  Percent Effect: 17.55%

## COCc1cn(C[C@H]2C[C@@H]3CCN2C[C@@H]3C(=O)N2CCOCC2)nn1
30.3 µM, […]
  Percent Effect: -19.8%

## CC(C)(O)c1cn(C[C@H]2C[C@@H]3CCN2C[C@@H]3C(=O)N2CCOCC2)nn1
30.3 µM, […]
  Percent Effect: 75.59%

## CC(C)(C)c1cn(C[C@H]2CC3CCN2C[C@@H]3C(=O)N2CCOCC2)nn1 (stereo not given in full)
30.3 µM, […]
  Percent Effect: -15.57%

## CN(CC1Cc2ccccc2CN1C)C(=O)Cc1cccs1 (stereo not given)
30.3 µM, […]
  Percent Effect: 58.51%

## CN(C)CCN1CCN(Cc2cccs2)Cc2cccnc21.O=C(O)C(F)(F)F.O=C(O)C(F)(F)F.O=C(O)C(F)(F)F
30.3 µM, […]
  Percent Effect: -2.293%

## CN(C)[C@@H]1CN(C(=O)Cc2cccs2)[C@@H]2CCCO[C@H]12.O=C(O)C(F)(F)F
30.3 µM, […]
  Percent Effect: -12.28%
